AGP1-GFP MLPCN = yeast TOR pathway AGP1-GFP modulation; S. cerevisiae AGP1-GFP multiplex flow cytometry, 3 h; GFP as percent of DMSO wells; GFP response vs DMSO, % at 10 µM; 0.02% of 320,000 active;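 active = GFP response relative to DMSO above a set limit, near screen average plus 3 SD, cut at about 150% in these data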;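 also: median GFP channel fluorescence of the gated AGP1 strain per well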
MEP2 TOR yeast = modulators of TOR pathway MEP2-GFP in S. cerevisiae. GFP response vs DMSO, % at 10 µM. 0.51% of 330,000 active. S. cerevisiae MEP2-GFP strain, flow cytometry GFP, 3 h; 100% = DMSO control level. AID 2016;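 active = GFP response versus DMSO above a set limit, roughly screen mean plus 3 SD, cut at about 180% in these data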;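 also: median GFP fluorescence of the barcode-gated MEP2-GFP cells per well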
LAP4-GFP MLPCN = yeast TOR pathway LAP4-GFP modulation. S. cerevisiae LAP4-GFP multiplex, flow cytometry GFP, 3 h; median GFP as percent of DMSO wells. GFP response vs DMSO, % at 10 µM. 0.34% of 320,000 active. AID 2023;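 active = GFP response vs DMSO above a set limit, about the screen mean plus 3 SD, cut at about 150% in these data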
RPL19A TOR yeast = modulators of TOR pathway RPL19A-GFP in S. cerevisiae; S. cerevisiae RPL19A-GFP strain, flow cytometry, 3 h; stronger effect = lower value; 0.3% of 330,000 active; percent response vs DMSO, % at 10 µM;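 active = percent response vs DMSO below 50%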;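 also: median channel GFP fluorescence of the barcoded RPL19A-GFP strain; ratio of sample median GFP to plate DMSO average so 100% = DMSO; lower means less RPL19A-GFP as with rapamycin TOR inhibition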
CIT2-GFP yeast = yeast TOR pathway CIT2-GFP modulation | S. cerevisiae CIT2-GFP strain, flow cytometry, 3 h; 100 means same as DMSO wells | 0.065% of 320,000 active | GFP response vs DMSO, % at 10 µM;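 active = GFP response relative to DMSO above a set limit, near the screen mean plus 3 SD, cut at about 150% in these data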;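 also: ratio of well median GFP fluorescence to mean of DMSO wells on the plate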
LAP4-GFP pick2 = reconfirmed LAP4-GFP TOR pathway modulator in yeast; shares compounds with LAP4-GFP MLPCN; S. cerevisiae LAP4-GFP strain, flow cytometry GFP, 3 h; GFP response vs DMSO, % at 10 µM; 20% of 590 active;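 active = GFP signal as percent of the solvent control above about 150%, meaning raised reporter expression, limit read from the data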;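 also: ratio of well median GFP fluorescence to plate DMSO mean so 100% = DMSO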
MEP2 cherry2 = second confirmation of modulators of TOR reporter MEP2-GFP in yeast; 10% of 590 active; S. cerevisiae MEP2-GFP strain, flow cytometry GFP, 3 h; GFP response vs DMSO, % at 10 µM; shares compounds with LAP4-GFP MLPCN;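 active = GFP signal above 150% of the solvent control wells, that is a rise of more than half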;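 also: median channel GFP fluorescence of all gated yeast cells per well; ratio of median GFP to plate DMSO average so 100% = DMSO level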
RPL19A GFP CP2 = reconfirmed modulator of RPL19A-GFP TOR reporter in yeast. S. cerevisiae RPL19A-GFP strain, flow cytometry GFP, 3 h; stronger effect = lower value; 100% means same as DMSO wells. GFP response vs DMSO, % at 10 µM. shares compounds with LAP4-GFP MLPCN. 3% of 590 active;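 active = under 65% GFP response relative to DMSO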;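 also: median GFP channel fluorescence per well over the all cells gate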
CIT2-GFP pick2 = reconfirmed modulator of CIT2-GFP TOR reporter in yeast | 8% of 590 active | S. cerevisiae CIT2-GFP strain, flow cytometry GFP, 3 h; DMSO control wells read 100% | shares compounds with LAP4-GFP MLPCN | GFP response vs DMSO, % at 10 µM | AID 2624;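 active = GFP response vs DMSO above about 150%, limit read from the data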;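 also: median green fluorescence per well over all gated yeast cells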
AGP1-GFP pick2 = reconfirmed modulator of AGP1-GFP TOR reporter in yeast | shares compounds with LAP4-GFP MLPCN | S. cerevisiae AGP1-GFP strain, flow cytometry GFP, 3 h | percent response vs DMSO, % at 10 µM | 590 tested, under 10 active | AID 2643;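 active = over 150 percent of DMSO response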;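 also: median GFP channel fluorescence over all cells without mother daughter split; sample median GFP divided by mean DMSO control so 100% equals DMSO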
Yeast autofluor = yeast s288c autofluorescence artifact, counter-screen | shares compounds with LAP4-GFP MLPCN | S. cerevisiae s288c, 520 nm autofluorescence, flow cytometry, 3 h; stronger effect = higher value; zero means same as solvent-only cells | fluorescence change (kMESF span) at 33 µM | 610 tested, under 10 active;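 active = fluorescence span over the dose series, or activity score, above about 33, limit read from the data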
s288c autofl DR = counter-screen for autofluorescence of TOR hits in yeast s288c | shares compounds with LAP4-GFP MLPCN | S. cerevisiae s288c parental, compound autofluorescence, flow cytometry, 3 h | fluorescence change (span) at 33 µM | 110 tested, under 10 active | AID 488829;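 active = fluorescence change span, or the activity score built from it, above 25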
TORC1 bypass = compounds blocking wildtype yeast growth but not TORC1 bypass cells; S. cerevisiae BY4741 spot growth rating, 48-72 h; stronger effect = lower value; growth rating (0-3) at 30 µM; AID 504456; 120 tested, under 10 active; shares compounds with LAP4-GFP MLPCN;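 active = growth rating at most 1 for wild type yeast while the TORC1 bypass strain still grows fully, rated 3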
Numbers without * were called inactive; / = not tested or not shown. Compounds with a hit are over-represented: about 0.93% of the library has one in this group of screens.

SMILES | AGP1-GFP MLPCN | MEP2 TOR yeast | LAP4-GFP MLPCN | RPL19A TOR yeast | CIT2-GFP yeast | LAP4-GFP pick2 | MEP2 cherry2 | RPL19A GFP CP2 | CIT2-GFP pick2 | AGP1-GFP pick2 | others
CC1(C)C2CCC1(CS(=O)(=O)Nc1ccccc1)C(=O)C2 (stereo unspecified) | 103 | 108 | 100 | 102 | 100 | / | / | / | / | /
Cc1ccc(SCC(=O)OCC(=O)N(C)C2CCS(=O)(=O)C2)cc1C (stereo unspecified) | 95 | 97 | 97 | 95 | 91 | / | / | / | / | /
COCCCNC(=O)c1c(N)n(-c2ccccc2)c2nc3ccccc3nc12 | / | 106 | / | 93 | / | / | / | / | / | /
O=S(=O)(Cc1ccc(Cl)cc1)NCc1ccc2c(c1)OCO2 | 99 | 105 | 91 | 112 | / | / | / | / | / | /
COCCNc1nc(N)c([N+](=O)[O-])c(Nc2cccc(F)c2)n1 | / | / | / | / | / | / | / | / | / | / | s288c autofl DR=0;TORC1 bypass=3
Cc1cccc(/C=C/C(=O)c2ccc([N+](=O)[O-])o2)c1 | 61 | 84 | 176* | 90 | 80 | 247* | 150* | 93 | 157* | 102 | Yeast autofluor=9.7
CCCc1cc(=O)[nH]c(SCC(=O)Nc2cc(S(=O)(=O)N3CCCCC3)ccc2C)n1 | 103 | 106 | 104 | 102 | 96 | / | / | / | / | /
O=C1C=C(c2ccc3ncccc3c2)C[C@@H](c2ccc(Cl)cc2)C1 | 89 | 94 | 151* | 93 | 77 | 111 | 98 | 93 | 85 | 97
COc1cc(Oc2ccccc2)nc(N)n1 | 102 | 94 | 97 | 99 | 103 | / | / | / | / | /
CC(Sc1ncnc2sc(-c3ccccc3)cc12)C(=O)NCC1CCCO1 (stereo unspecified) | 96 | 101 | 99 | 102 | 91 | / | / | / | / | /
COc1ccc(-n2ccnc(SCC(=O)NCc3ccc(C)cc3)c2=O)cc1Cl | 110 | 99 | 112 | 101 | 108 | / | / | / | / | /
O=C1c2cccc3c([N+](=O)[O-])ccc(c23)C(=O)N1c1ccccn1 | 83 | 301* | 193* | 115 | 191* | 193* | 324* | 122 | 196* | 114 | Yeast autofluor=13
CCCNC(=O)c1onc(CSc2ccc(Cl)cc2)c1C(=O)NC(C)C | 110 | 141 | 173* | 78 | 101 | 91 | 100 | 103 | 97 | 97
O=C1NC(=S)N/C1=C\c1ccccc1OCc1ccc(C(=O)O)cc1 | 104 | 104 | 103 | 109 | 91 | / | / | / | / | /
COC(=O)c1cn(NC(=O)Cn2nc([N+](=O)[O-])c(Br)c2C)c(=O)c2ccccc12 | 106 | 101 | 106 | 110 | 104 | / | / | / | / | /
CC1CC(C)CN(S(=O)(=O)N2CCCC(C(=O)NC3CCCCC3C)C2)C1 (stereo unspecified) | 15 | 138 | 95 | 59 | 100 | 104 | 112 | 98 | 110 | 102
O=C(Oc1oc(-c2ccco2)nc1C=Nc1ccc(Cl)cc1)c1ccco1 | 82 | 96 | 230* | 91 | 102 | / | / | / | / | / | Yeast autofluor=0.21
NC(=S)NN=C1c2cc(S(=O)(=O)N3CCOCC3)ccc2-c2ccc(S(=O)(=O)N3CCOCC3)cc21 | 99 | 98 | 98 | 98 | 97 | / | / | / | / | /
CCCCN(CCCNC(=O)C1CCN(C(=O)c2cc3sccc3n2C)CC1)Cc1ccccc1 | 97 | 95 | 94 | 96 | 108 | / | / | / | / | /
O=C(CC(=O)c1ccccc1)Nc1cc(C(F)(F)F)ccc1Cl | 94 | 105 | 99 | 106 | 92 | 100 | 112 | 101 | 102 | 99
C[n+]1cccc2c(Br)ccc([O-])c21 | 108 | 103 | 111 | 101 | 100 | / | / | / | / | /
C=C1C(O)[C@@H]2O[C@]3(CC[C@H](/C=C/C(C)[C@@H]4CC(C)=CC5(O[C@H](C[C@@](C)(O)CO)CCC5O)O4)O3)CC[C@H]2O[C@@H]1C(O)CC(C)[C@H]1OC2(CCCCO2)CCC1C (stereo partly specified) | 99 | 98 | 111 | 97 | 95 | / | / | / | / | /
Cc1sc2ncnc(N/N=C/c3cccc(O)c3)c2c1C | 95 | 100 | 96 | 97 | 97 | / | / | / | / | /
COc1ccc(-c2cc3nc4n(c(=O)c3s2)CCC4)cc1 | 65 | 111 | 110 | 65 | 68 | 95 | 103 | 64* | 85 | 69 | Yeast autofluor=0.5
Cc1sc(/C=C2\C(=O)ON=C2c2ccccc2)cc1Br | 91 | 103 | 91 | 103 | 98 | 99 | 102 | 98 | 106 | 99 | Yeast autofluor=0
SMILES | AGP1-GFP MLPCN | MEP2 TOR yeast | LAP4-GFP MLPCN | RPL19A TOR yeast | CIT2-GFP yeast | LAP4-GFP pick2 | MEP2 cherry2 | RPL19A GFP CP2 | CIT2-GFP pick2 | AGP1-GFP pick2 | others
CN(CC(O)CN1CCOCC1)S(=O)(=O)O (stereo unspecified) | 100 | 95 | 103 | 96 | 85 | / | / | / | / | /
CCc1nc(Nc2ccc(N3CCN(C(C)=O)CC3)cc2)c2oc3ccccc3c2n1 | 107 | 103 | 102 | 93 | 101 | / | / | / | / | /
CCOC(=O)c1nn(-c2ccc(OCC)cc2)c2nc(-c3ccco3)c(C#N)c(=O)n12 | 82 | 130 | 96 | 64 | 100 | 97 | 105 | 100 | 103 | 103
O=C(Oc1ccnc2cc(Cl)ccc12)N1CCOCC1 | 95 | 108 | 99 | 101 | 104 | 100 | 98 | 99 | 97 | 99 | Yeast autofluor=0
Cc1cc(=O)[nH]c(SCC(=O)Nc2cccc(S(=O)(=O)N3CCOCC3)c2)n1 | 101 | 104 | 103 | 105 | 94 | / | / | / | / | /
Cc1ccc2nc(-c3ccc(NC(=S)NC4CC(C)(C)NC(C)(C)C4)cc3)sc2c1 | 14 | 129 | 83 | 55 | 71 | 125 | 108 | 95 | 104 | 93
CC(C)c1ccc(NC2CCCN(C(=O)c3cnsn3)C2)cc1 (stereo unspecified) | 105 | 106 | 100 | 105 | 99 | / | / | / | / | /
CCN(CC(=O)Nc1ccc(OC)cc1)C(=O)CSCc1c(C)noc1C | 102 | 94 | 101 | 98 | 97 | / | / | / | / | /
CCSc1ccc(-c2nn(-c3ccccc3)cc2/C=C(/C#N)C(=O)NCCCOC)cc1 | 83 | 525* | 186* | 105 | 186* | 96 | 96 | 101 | 114 | 97

Screening results from PubChem BioAssay.
